Experimental findings from PubChem BioAssay are described below.

The nature of assay [1]: reduced mouse 2C T cell binding to pMHC/ICAM-1 vesicles – MLPCN validation set, flow cytometry, LFA-1/ICAM-1 modulator project, pilot screen (AID 2523;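 active = response below a set limit, under 55% cells CD8-positive and vesicle-bound, and CD8 cells' 90th-percentile brightness under 279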;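 for vesicle binding response: mean PE anti-B7-1 fluorescence of CD8+ cells relative to row control; 100% = QL9-loaded vesicles with DMSO vehicle in the same plate row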). Particulars: 2C mouse CD8+ T cells, at 7 µM, stronger effect = lower value; double positive events: measured here: CD8+/vesicle+ event percentage. A general note: Flow cytometry measures light scatter and fluorescence of single cells or particles in a stream.

For assay [2], the target named is Integrin beta-1 (Homo sapiens) + Integrin alpha-4 (Homo sapiens) (UniProt P13612+P05556). Description: alpha4beta1 integrin LIBS antibody binding reduction – U937 cells, HUTS-21 mAb, flow cytometry, validation set, VLA-4 allosteric modulator project, pilot screen (AID 2674).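 Note: antibody binding induced by the VLA-4 ligand LDV present at three times its Kd; 0% = LDV ligand with antibody and no compound and 100% = antibody without LDV.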 Particulars: HUTS-21 LIBS mAb binding, at 6.7 µM, stronger effect = higher value, binding induced by LDV ligand.

Assay [3] is described as follows: calorie-restriction mimetic ROS inhibitors, yeast – validation compound set, pilot screen (AID 2706;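 active = superoxide response below 65% of plate, a cut near 3 SD across the whole screen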;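 note: yeast exposed to compound for one week at 30 degrees C before staining; 100% = mean of all compound wells on the same plate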). The conditions noted are these: S. cerevisiae aging, superoxide DHE fluorescence; at 10 µM, stronger effect = lower value.
The target in assay [4] is Beta-adrenergic receptor kinase 1 (Homo sapiens) (UniProt P25098). Description: GRK2 binders displacing RNA aptamer, biochemical, validation, human GRK2, bead flow cytometry (AID 488806;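 active = aptamer binding inhibition above 30%, about 3 SD of noise from non-fluorescent compounds; inactive = inhibition at or below 30%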). The conditions noted are these: bead-bound GRK2, FAM-aptamer displacement, at 10 µM, stronger effect = higher value.
Assay [5] addresses AP-2 complex subunit beta (Homo sapiens) (UniProt P63010). Description: beta-arrestin/AP2 interaction blockers – biochemical, validation set, GST-AP2 beads, flow cytometry, pilot screen (AID 504541;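 active = inhibition above 54%, about 3 SD of non-fluorescent compounds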;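 note: AP2 carries R879A mutation and is captured from E. coli lysate; bead-bound FITC arrestin peptide fluorescence measuring arrestin peptide binding to AP2; 0% = DMSO wells and 100% = excess unlabeled arrestin peptide control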). The conditions noted are these: FITC arrestin peptide, at 10 µM, stronger effect = higher value, AP2 beta2 appendage fragment, R879A mutant.
Assay [6] in a line: cytosolic pH regulators acting via V-ATPase – S. cerevisiae, pHLuorin, HTS validation (AID 504600; in the data active = response above about 15%;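 note: plate controls were DMSO for no effect and reference compound for full effect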). The conditions noted are these: V-ATPase proton transport, at 10 µM, stronger effect = higher value.
In assay [7] the test system is anti-desmoglein-3 scFv antibody binding to human DSG3. Description: blockers of pathogenic pemphigus antibody–desmoglein-3 binding – biochemical, validation compound set, bead-based, flow cytometry, pilot screen (AID 588368;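 active = binding below the plate cutoff, the plate median minus 3 SD, with a reading above zero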;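 note: signal is the median channel fluorescence of bead-bound GFP antibody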). Particulars: Protein G beads, DSG3-Fc, scFv-GFP binding, at 10 µM, stronger effect = lower value.
The nature of assay [8]: Nile Red efflux blockade in pump-expressing yeast – validation compound set, multiplex, phenotypic, pilot screen (AID 588506;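 active = efflux inhibition above 0.42, the validation set average plus 4 SD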;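 note: Nile Red retained in cells so higher fluorescence means more efflux inhibition; 0 = negative control wells and 1 = enniatin B 25 µM full block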). Particulars: S. cerevisiae pump-expressing triplex, Nile Red efflux flow cytometry; at 10 µM; stronger effect = higher value; the pumps come from Candida albicans.
The target of assay [9] is ATP-binding cassette sub-family B member 6 (Homo sapiens) (UniProt Q9NP58). Description: blockers of ABCB6-driven porphyrin uptake – K562-ABCB6 cells, flow cytometry, validation set, pilot screen (AID 588550;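 active = inhibition above the screen-wide mean plus 3 SD, about 51%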;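 note: 0% = DMSO wells and 100% = benzethonium chloride 70 µM positive control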). The conditions noted are these: K562-ABCB6 porphyrin accumulation, 1 h, at 10 µM, stronger effect = higher value.
The nature of assay [10]: AML differentiation inducers, ER-HoxA9 marrow cells – cell-based, GFP/MAC1 double positive, flow cytometry, validation set, primary screen (AID 588685;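 active = differentiation response of at least 50%, scaled between solvent and reference control, from cells with both markers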;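 note: compound exposure lasts four days before antibody staining and flow analysis; 0% = DMSO wells and 100% = 5 µM fulvestrant positive control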). Particulars: stronger effect = higher value, normalized: vehicle 0, fulvestrant 100.

Molecules are shown by their SMILES. Activity calls are given as the source filed them.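 Rule for the calls, unless noted: active = inhibition above 50%, about 3 SD of the validation set; inactive = the rest.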

Sequence of ATP-binding cassette sub-family B member 6 (Homo sapiens) (Q9NP58 whole entry, looked up): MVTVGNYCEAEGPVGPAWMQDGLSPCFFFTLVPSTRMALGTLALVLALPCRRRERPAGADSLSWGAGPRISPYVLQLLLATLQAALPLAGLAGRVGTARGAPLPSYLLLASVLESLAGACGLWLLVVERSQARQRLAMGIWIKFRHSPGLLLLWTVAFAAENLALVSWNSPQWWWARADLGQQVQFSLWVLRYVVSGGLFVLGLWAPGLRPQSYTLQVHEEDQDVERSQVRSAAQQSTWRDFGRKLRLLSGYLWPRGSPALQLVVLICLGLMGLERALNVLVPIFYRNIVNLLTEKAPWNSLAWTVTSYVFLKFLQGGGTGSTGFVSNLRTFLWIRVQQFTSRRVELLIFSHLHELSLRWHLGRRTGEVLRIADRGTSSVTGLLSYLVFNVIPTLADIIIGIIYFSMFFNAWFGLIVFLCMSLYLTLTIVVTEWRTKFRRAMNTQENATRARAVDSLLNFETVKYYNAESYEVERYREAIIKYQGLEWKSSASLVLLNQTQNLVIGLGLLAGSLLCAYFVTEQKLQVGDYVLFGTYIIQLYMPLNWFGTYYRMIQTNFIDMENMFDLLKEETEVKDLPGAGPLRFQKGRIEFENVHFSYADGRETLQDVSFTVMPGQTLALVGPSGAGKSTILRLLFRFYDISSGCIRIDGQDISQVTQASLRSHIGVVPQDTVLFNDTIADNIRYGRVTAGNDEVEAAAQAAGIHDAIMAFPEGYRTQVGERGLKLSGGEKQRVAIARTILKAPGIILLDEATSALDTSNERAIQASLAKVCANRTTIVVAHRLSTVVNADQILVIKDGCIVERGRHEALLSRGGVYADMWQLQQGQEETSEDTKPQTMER
Sequence of AP-2 complex subunit beta (Homo sapiens) (P63010 whole entry, looked up, the tested form may be a part, one chain of several): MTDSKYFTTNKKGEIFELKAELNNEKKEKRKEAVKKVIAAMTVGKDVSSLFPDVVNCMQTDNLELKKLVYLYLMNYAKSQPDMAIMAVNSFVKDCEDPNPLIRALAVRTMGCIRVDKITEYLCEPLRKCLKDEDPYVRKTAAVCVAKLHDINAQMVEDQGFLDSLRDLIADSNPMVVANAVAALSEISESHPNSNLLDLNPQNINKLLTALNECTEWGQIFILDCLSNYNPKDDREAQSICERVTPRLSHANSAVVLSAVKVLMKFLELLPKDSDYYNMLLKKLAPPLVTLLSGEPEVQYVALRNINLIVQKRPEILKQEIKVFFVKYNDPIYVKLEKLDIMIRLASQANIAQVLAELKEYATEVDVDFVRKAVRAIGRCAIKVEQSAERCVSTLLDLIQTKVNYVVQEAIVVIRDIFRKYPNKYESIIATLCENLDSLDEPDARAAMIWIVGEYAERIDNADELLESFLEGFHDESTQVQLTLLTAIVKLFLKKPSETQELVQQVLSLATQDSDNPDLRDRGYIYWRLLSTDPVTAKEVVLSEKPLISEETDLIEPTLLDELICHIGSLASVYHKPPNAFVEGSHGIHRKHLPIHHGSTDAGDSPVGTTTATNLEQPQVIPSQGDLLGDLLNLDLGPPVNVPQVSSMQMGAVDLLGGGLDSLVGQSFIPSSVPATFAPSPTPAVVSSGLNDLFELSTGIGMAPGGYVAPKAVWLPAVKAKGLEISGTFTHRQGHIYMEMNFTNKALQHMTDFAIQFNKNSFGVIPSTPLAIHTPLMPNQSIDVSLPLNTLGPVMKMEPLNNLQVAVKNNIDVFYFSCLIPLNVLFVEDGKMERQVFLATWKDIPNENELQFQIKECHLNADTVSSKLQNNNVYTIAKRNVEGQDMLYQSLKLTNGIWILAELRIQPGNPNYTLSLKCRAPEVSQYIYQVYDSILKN
Sequence of Beta-adrenergic receptor kinase 1 (Homo sapiens) (P25098 whole entry, looked up): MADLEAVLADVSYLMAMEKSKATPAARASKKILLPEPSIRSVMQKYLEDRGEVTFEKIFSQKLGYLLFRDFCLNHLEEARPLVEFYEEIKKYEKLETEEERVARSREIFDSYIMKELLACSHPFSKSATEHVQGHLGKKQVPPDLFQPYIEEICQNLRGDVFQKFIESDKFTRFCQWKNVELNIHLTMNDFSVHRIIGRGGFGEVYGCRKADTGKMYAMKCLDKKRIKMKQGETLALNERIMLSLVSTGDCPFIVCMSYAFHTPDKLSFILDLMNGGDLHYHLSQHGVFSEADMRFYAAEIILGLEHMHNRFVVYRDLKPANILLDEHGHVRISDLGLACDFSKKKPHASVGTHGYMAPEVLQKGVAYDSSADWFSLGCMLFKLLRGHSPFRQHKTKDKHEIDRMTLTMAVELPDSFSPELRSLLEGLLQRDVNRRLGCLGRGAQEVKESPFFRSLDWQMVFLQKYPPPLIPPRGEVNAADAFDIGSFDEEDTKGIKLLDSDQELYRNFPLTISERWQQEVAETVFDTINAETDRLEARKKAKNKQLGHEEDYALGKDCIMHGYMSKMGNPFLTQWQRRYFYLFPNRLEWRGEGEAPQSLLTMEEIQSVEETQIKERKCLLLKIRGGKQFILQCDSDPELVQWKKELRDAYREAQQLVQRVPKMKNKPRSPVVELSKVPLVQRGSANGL
Sequence of Integrin beta-1 (Homo sapiens) + Integrin alpha-4 (Homo sapiens) (P05556 whole entry, looked up): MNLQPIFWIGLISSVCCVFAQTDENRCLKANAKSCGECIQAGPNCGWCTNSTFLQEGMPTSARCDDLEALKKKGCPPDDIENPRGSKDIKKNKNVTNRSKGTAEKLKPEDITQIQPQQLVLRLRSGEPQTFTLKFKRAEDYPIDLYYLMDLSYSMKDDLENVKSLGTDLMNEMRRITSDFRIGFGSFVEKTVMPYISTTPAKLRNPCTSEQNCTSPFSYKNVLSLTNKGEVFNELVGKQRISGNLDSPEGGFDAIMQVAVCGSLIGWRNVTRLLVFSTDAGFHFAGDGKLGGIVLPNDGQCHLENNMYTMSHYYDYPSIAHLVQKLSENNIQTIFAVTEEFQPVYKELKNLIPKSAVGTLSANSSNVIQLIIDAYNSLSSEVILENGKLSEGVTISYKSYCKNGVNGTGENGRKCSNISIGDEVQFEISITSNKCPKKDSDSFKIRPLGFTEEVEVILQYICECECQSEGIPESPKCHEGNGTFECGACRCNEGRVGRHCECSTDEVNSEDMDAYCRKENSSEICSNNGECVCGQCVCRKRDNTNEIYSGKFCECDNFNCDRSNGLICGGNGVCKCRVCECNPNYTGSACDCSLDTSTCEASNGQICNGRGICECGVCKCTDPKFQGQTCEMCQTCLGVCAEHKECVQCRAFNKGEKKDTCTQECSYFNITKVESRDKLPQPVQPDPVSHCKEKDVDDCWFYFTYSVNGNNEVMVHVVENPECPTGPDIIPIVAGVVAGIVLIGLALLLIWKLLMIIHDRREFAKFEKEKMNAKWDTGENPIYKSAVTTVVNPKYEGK
Sequence of Integrin beta-1 (Homo sapiens) + Integrin alpha-4 (Homo sapiens) (P13612 whole entry, looked up): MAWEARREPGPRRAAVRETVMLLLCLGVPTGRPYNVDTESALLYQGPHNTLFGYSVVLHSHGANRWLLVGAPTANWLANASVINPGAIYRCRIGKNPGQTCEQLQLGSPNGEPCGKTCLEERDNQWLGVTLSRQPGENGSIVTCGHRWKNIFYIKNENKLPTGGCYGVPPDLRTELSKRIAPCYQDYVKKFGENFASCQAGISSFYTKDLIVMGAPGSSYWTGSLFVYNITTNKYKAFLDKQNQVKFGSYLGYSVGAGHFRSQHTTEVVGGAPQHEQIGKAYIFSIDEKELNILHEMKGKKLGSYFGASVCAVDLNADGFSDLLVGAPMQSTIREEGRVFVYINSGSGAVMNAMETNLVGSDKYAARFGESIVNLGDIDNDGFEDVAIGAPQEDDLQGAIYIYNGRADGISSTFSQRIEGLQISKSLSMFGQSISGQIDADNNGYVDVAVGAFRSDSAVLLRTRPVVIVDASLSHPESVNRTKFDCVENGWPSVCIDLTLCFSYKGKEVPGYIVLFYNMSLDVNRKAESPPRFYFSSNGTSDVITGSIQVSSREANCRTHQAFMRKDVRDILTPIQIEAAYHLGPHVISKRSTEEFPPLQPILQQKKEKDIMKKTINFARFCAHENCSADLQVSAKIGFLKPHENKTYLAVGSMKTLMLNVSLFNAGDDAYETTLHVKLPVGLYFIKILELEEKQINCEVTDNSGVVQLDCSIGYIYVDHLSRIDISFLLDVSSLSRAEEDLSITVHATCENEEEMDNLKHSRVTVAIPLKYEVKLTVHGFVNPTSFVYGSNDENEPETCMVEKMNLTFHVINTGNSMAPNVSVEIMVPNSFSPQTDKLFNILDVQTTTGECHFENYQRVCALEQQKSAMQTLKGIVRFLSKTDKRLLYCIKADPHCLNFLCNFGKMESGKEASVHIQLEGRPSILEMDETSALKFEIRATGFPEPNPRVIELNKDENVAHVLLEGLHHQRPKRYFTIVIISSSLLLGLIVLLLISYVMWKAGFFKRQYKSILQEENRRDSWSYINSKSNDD

As a reminder, the inhibition is the drop in the measured response relative to a control, in per cent. Consider `COc1ccc(C(=O)/C=C/c2cc(C(=O)O)cc3c2OCOC3)c(O)c1`, for which the double positive events in [1] amounted to 54.5%. Further, the vesicle binding response in [1] was 202% (inactive). The values for the inhibition in assay [2], in assay [5] and in [9] were -3.97% (inactive), -2.5% (inactive) and 0% (inactive), respectively. Moreover, the superoxide response (% of plate) in [3] was 99.9% (inactive). In addition, the aptamer binding inhibition in assay [4] was 6% (inactive). Further, in assay [6], the response is -6.09% (inactive). For the same molecule, the binding (% of control) in assay [7] was 95.7% (inactive). In assay [8], the efflux inhibition (fraction of control) was -0.43 (inactive). Moreover, the differentiation response in assay [10] was -1.82% (inactive).
`Cc1c(CCOC(=O)CC23CC4CC(CC(C)(C4)C2)C3)sc[n+]1Cc1ccc([N+](=O)[O-])cc1` gave a double positive events in assay [1] of 59%. The vesicle binding response in [1] was 208% (inactive). The inhibition in assay [2] was 8.15% (inactive); in [5], -6.04% (inactive); in assay [9], 6% (inactive). The superoxide response (% of plate) in assay [3] is 98.4% (inactive). Also, the aptamer binding inhibition in assay [4] is -9% (inactive). Moreover, the response in assay [6] was 3.23% (inactive). Also, the binding (% of control) in [7] was 108% (inactive). The efflux inhibition (fraction of control) in assay [8] was 1.81 (active). Also, in assay [10], the differentiation response is 0% (inactive).
The molecule `COc1ccc(CNC(=O)c2cc3c(=O)n4ccccc4nc3n(Cc3cccnc3)c2=N)cc1` registered a double positive events in [1] of 60.5%. Further, in assay [1], the vesicle binding response is 131% (inactive). In addition, the inhibition is -2.11% (inactive) in assay [2], -0.26% (inactive) in assay [5] and 4% (inactive) in assay [9]. The superoxide response (% of plate) in assay [3] is 92.2% (inactive). Besides, the aptamer binding inhibition in assay [4] is -6% (inactive). The response in [6] is 3.99% (inactive). In addition, the binding (% of control) in [7] is 112% (inactive). In assay [8], the efflux inhibition (fraction of control) is 0.22 (inactive). In addition, the differentiation response in [10] was -9.89% (inactive).
In assay [1], `O=C(O)c1cc(-c2ccccc2)nc2ccccc12` returned a double positive events of 62%. Also, the vesicle binding response in assay [1] was 151% (inactive). The figures for the inhibition in assay [2], in assay [5] and in [9] were 23.1% (inactive), 27.6% (inactive) and -2% (inactive), respectively. Besides, in assay [3], the superoxide response (% of plate) was 98.3% (inactive). Further, the aptamer binding inhibition in assay [4] was 4% (inactive). Further, the response in [6] is -5.56% (inactive). In assay [7], the binding (% of control) was 96.2% (inactive). For the same molecule, the efflux inhibition (fraction of control) in assay [8] was 0.1 (inactive). In assay [10], the differentiation response was 6.26% (inactive).
`CC1(C)CC(=O)c2cc(O)ccc2O1` showed a double positive events in assay [1] of 61%. Moreover, the vesicle binding response in assay [1] is 199% (inactive). Also, the inhibition in [2] is 13.8% (inactive); in assay [5] it was 10.6% (inactive); in assay [9] it was 11% (inactive). Also, in assay [3], the superoxide response (% of plate) is 95.8% (inactive). Further, the aptamer binding inhibition in assay [4] was 3% (inactive). Further, the response in assay [6] is -2.03% (inactive). Moreover, in assay [7], the binding (% of control) was 107% (inactive). In addition, the efflux inhibition (fraction of control) in [8] was -0.01 (inactive). The differentiation response in assay [10] is -13.1% (inactive).
`CC1(C)CC(CC(=O)Nc2nccs2)(c2ccccc2)CCO1` (centres undefined) came in with a double positive events in [1] of 51.5%. Besides, the vesicle binding response in [1] is 182% (inactive). For the same molecule, the inhibition in assay [2] was 4.42% (inactive); in [5], -9.2% (inactive); in assay [9], 8% (inactive). Also, the superoxide response (% of plate) in assay [3] was 103% (inactive). Also, the aptamer binding inhibition in assay [4] is -7% (inactive). Moreover, the response in [6] was 5.11% (inactive). Moreover, the binding (% of control) in assay [7] was 96.4% (inactive). Besides, in assay [8], the efflux inhibition (fraction of control) is 0.18 (inactive). For the same molecule, the differentiation response in assay [10] is 1.41% (inactive).
For the molecule `O=Cc1ccc(N2CCCCC2)cc1`, the double positive events in [1] is 54.6%. The vesicle binding response in assay [1] was 201% (inactive). Also, the inhibition in [2] is 10.9% (inactive); in assay [5] it was -10.3% (inactive); in assay [9] it was 4% (inactive). Moreover, in assay [3], the superoxide response (% of plate) was 106% (inactive). The aptamer binding inhibition in assay [4] is 3% (inactive). Besides, in [6], the response is 1.25% (inactive). In [7], the binding (% of control) was 101% (inactive). The efflux inhibition (fraction of control) in assay [8] is -0.05 (inactive). For the same molecule, in assay [10], the differentiation response was -3.43% (inactive).
With `COc1ccc(C2CNC(=O)C2)cc1OC1CCCC1` (centres undefined), the double positive events in assay [1] turned out to be 53.3%. Besides, in assay [1], the vesicle binding response was 151% (inactive). Moreover, the inhibition in assay [2] is -8.64% (inactive); in assay [5], 23.8% (inactive); in assay [9] it was 7% (inactive). The superoxide response (% of plate) in assay [3] is 104% (inactive). In addition, the aptamer binding inhibition in assay [4] was -6% (inactive). In addition, the response in assay [6] was -25.8% (inactive). Besides, the binding (% of control) in assay [7] was 105% (inactive). Also, in [8], the efflux inhibition (fraction of control) is -0.12 (inactive). Further, the differentiation response in assay [10] is -3.43% (inactive).
`CNS(=O)(=O)c1ccc(C)cc1` came in with a double positive events in assay [1] of 56.5%. Further, the vesicle binding response in [1] was 148% (inactive). Besides, the inhibition was 6.29% (inactive) in [2], -8.71% (inactive) in assay [5] and 8% (inactive) in assay [9]. Moreover, the superoxide response (% of plate) in assay [3] is 99.3% (inactive). The aptamer binding inhibition in assay [4] is 2% (inactive). Moreover, the response in assay [6] was 17.1% (active). Moreover, in assay [7], the binding (% of control) is 93.9% (inactive). The efflux inhibition (fraction of control) in assay [8] is 0.1 (inactive). Also, the differentiation response in assay [10] was -0.2% (inactive).
In the case of `COc1ccc2[nH]c(C)c(CN3CCC(C)CC3)c(=O)c2c1`, the double positive events in assay [1] worked out at 50.2%. Moreover, the vesicle binding response in [1] was 154% (inactive). Further, the inhibition was -14.2% (inactive) in assay [2], -1.75% (inactive) in [5] and 2% (inactive) in [9]. Further, the superoxide response (% of plate) in assay [3] was 100% (inactive). For the same molecule, the aptamer binding inhibition in assay [4] was 2% (inactive). For the same molecule, the response in assay [6] is 4.29% (inactive). In [7], the binding (% of control) is 98.5% (inactive). For the same molecule, in assay [8], the efflux inhibition (fraction of control) is 0.1 (inactive). Also, the differentiation response in assay [10] was -5.05% (inactive).
Molecule `Cc1ccc2nc3c(cc(C(=O)NCC4CCCO4)c(=N)n3CCCOC(C)C)c(=O)n2c1` (centres undefined) gave a double positive events in assay [1] of 62.1%. Further, the vesicle binding response in [1] was 176% (inactive). The inhibition in assay [2] is 9.09% (inactive); in assay [5], -3.18% (inactive); in assay [9], 14% (inactive). Further, in assay [3], the superoxide response (% of plate) was 82.4% (inactive). Moreover, in assay [4], the aptamer binding inhibition was 0% (inactive). The response in [6] was -20.8% (inactive). The binding (% of control) in assay [7] is 100% (inactive). For the same molecule, the efflux inhibition (fraction of control) in [8] is 0.33 (inactive). Moreover, the differentiation response in assay [10] was -24.4% (inactive).
As for `C[C@]12CCC(=O)C=C1CC[C@@H]1[C@@H]2CC[C@@]2(C)[C@H]1CC[C@]2(O)C(=O)CO`, in assay [1], the double positive events was determined as 54.2%. For the same molecule, in assay [1], the vesicle binding response is 143% (inactive). Besides, the inhibition in assay [2] was 5.36% (inactive); in assay [5], -3.62% (inactive); in assay [9], 4% (inactive). For the same molecule, the superoxide response (% of plate) in [3] was 96.8% (inactive). Also, in assay [4], the aptamer binding inhibition is 4% (inactive). In addition, in assay [6], the response is 1.37% (inactive). Further, in assay [7], the binding (% of control) was 96.2% (inactive). Besides, the efflux inhibition (fraction of control) in assay [8] was -0.31 (inactive). Also, the differentiation response in [10] was -3.43% (inactive).
As to `COc1cc2cc(C(=O)O)n(C)c2c(OC)c1OC`, the double positive events in assay [1] is 54.5%. For the same molecule, in assay [1], the vesicle binding response is 184% (inactive). The inhibition in assay [2] is 5.36% (inactive); in assay [5], 17.7% (inactive); in assay [9], 2% (inactive). The superoxide response (% of plate) in assay [3] was 103% (inactive). In addition, the aptamer binding inhibition in [4] was -6% (inactive). The response in [6] is -19.4% (inactive). Further, the binding (% of control) in [7] was 106% (inactive). In assay [8], the efflux inhibition (fraction of control) is -0.01 (inactive). The differentiation response in [10] was -3.43% (inactive).
`Cc1ccsc1/C=N\NC(=O)c1ccc2c(c1)OCO2` returned a double positive events in assay [1] of 62.5%. In assay [1], the vesicle binding response was 183% (inactive). Also, the inhibition in [2] is 10.9% (inactive); in [5], 11.1% (inactive); in [9] it was 7% (inactive). In assay [3], the superoxide response (% of plate) is 97% (inactive). Also, in assay [4], the aptamer binding inhibition was 3% (inactive). For the same molecule, the response in [6] was 1.01% (inactive). The binding (% of control) in assay [7] was 99.5% (inactive). Also, in assay [8], the efflux inhibition (fraction of control) is -0.12 (inactive). In assay [10], the differentiation response is 1.41% (inactive).
